# Records with an inconclusive call do not appear. A call without a number means that no potency is given here. Calls of active or inactive are those of the source. Calls follow the shape of the dose curve; as a rule, active = well fitted cell-killing curve with a large enough effect; inconclusive = small, poorly fitted or top-dose-only effect; inactive = no such curve, though single readings can be large or run the other way.
# Experiment: qHTS of pediatric cancer cell lines to identify multiple opportunities for drug repurposing: Primary screen for A673 cells (AID 1347092); also: nearly all actives have a fitted effect of over 45% in size
# Conditions: A673 Ewing sarcoma viability, CellTiter-Glo ATP luminescence, 48 h; series mostly up to 46 µM
# In short: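 Luminescence from CellTiter-Glo, taken after 15 min at room temperature, served as the proxy for metabolically active cells following 48 h treatment. Both potency and efficacy were taken from curves fitted to the titration data.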
# Potency is read from the fitted curve at half-maximal effect.
row,Compound,Potency
1,CC(C)=CC1C(C(=O)OCc2cccc(Oc3ccccc3)c2)C1(C)C (centres undefined),inactive
2,CN1C(=S)CN=C(c2ccccc2)c2cc(Cl)ccc21,inactive
3,CCN(CC)CCOC(=O)C(O)(c1ccccc1)c1ccccc1,inactive
4,O=C(O)c1ccc2[nH]cc(CCCCN3CC=C(c4ccccc4)CC3)c2c1,inactive
5,CCOP(=S)(OCC)Oc1cc(C)nc(C(C)C)n1,inactive
6,Oc1ccccc1-c1ccccc1,inactive
7,CC(C)(C)NCC(O)c1cc(Cl)c(N)c(Cl)c1 (centres undefined),inactive
8,C[C@]12CC[C@H]3[C@@H](CCC4=CC(=O)CC[C@@H]43)[C@@H]1CC[C@@H]2OC(=O)CCc1ccccc1,inactive
9,CC(=O)Nc1cc([As](=O)(O)O)ccc1O,inactive
10,N[C@@H]1C[C@H]1c1ccccc1,inactive
11,c1ccc2c(c1)Nc1ccccc1S2,inactive
12,O=C(O)C(=O)c1cn(Cc2ccccc2)c2ccc(-c3ccc(OC(F)(F)F)cc3)cc12,inactive
13,Cc1ccc2c(c1)C1CN(C)CCC1N2 (centres undefined),inactive
14,COC1(CS(=O)c2ccccc2)CCN(CCc2c[nH]c3ccc(F)cc23)CC1 (centres undefined),inactive
15,CC1OC(C)OC(C)O1 (centres undefined),inactive
16,O=[N+]([O-])c1cc([As](=O)(O)O)ccc1O,inactive
17,O=C1CC[C@@]2(O)[C@H]3Cc4ccc(O)c5c4[C@@]2(CCN3CC2CC2)[C@H]1O5,inactive

row,Compound,Potency
1,Oc1ccc(Cl)cc1Cc1ccccc1,49.1 µM (active)
2,FC(F)(F)c1cccc(C2=CCN(CCc3ccc4ccccc4c3)CC2)c1,inactive
3,NP(N)(=O)NC(=O)c1ccc(F)cc1,inactive
4,CC(C)NCC(O)c1ccccc1Cl (centres undefined),inactive
5,CCCC1CCCCN1 (centres undefined),inactive
6,CC[N+](CC)(CC)CC,inactive
7,C#CCN(C)[C@H](C)Cc1ccccc1,inactive
8,O=c1oc2ccccc2c(O)c1C(CC(O)c1ccc(-c2ccc(Br)cc2)cc1)c1ccccc1 (centres undefined),inactive
9,N[C@@H](Cc1ccc(Oc2cc(I)c(O)c(I)c2)c(I)c1)C(=O)O,inactive
10,Clc1ccc(CCC(Cn2ccnc2)Sc2c(Cl)cccc2Cl)cc1 (centres undefined),23.5 µM (active)
11,Cn1c(CCCC(=O)O)nc2cc(N(CCCl)CCCl)ccc21,inactive
12,C#CCOC(C(=O)OCCN(C)C)(c1ccccc1)c1ccccc1,inactive
13,CC(C)(N)Cc1ccc(Cl)cc1,inactive
14,OCCOc1ccccc1,inactive
15,CCC(C(N)=O)N1CCCC1=O (centres undefined),inactive
16,Clc1cccc(N2CCNCC2)c1,inactive
17,NCCc1cc(O)c(O)cc1O,inactive

# Experiment: qHTS of pediatric cancer cell lines to identify multiple opportunities for drug repurposing: Primary screen for SK-N-MC cells (AID 1347093)
# Conditions: SK-N-MC viability, CellTiter-Glo luminescence, 48 h; series mostly up to 46 µM
# In short: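 Metabolically active cells were quantified by ATP-dependent luminescence (CellTiter-Glo, 15 min at room temperature) following 48 h treatment. Cells had been plated at 500-1,000 per well and settled for 5 h beforehand.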
row,Compound,Potency
1,CC(C)=CC1C(C(=O)OCc2cccc(Oc3ccccc3)c2)C1(C)C (centres undefined),inactive
2,O=C(O)c1ccc2[nH]cc(CCCCN3CC=C(c4ccccc4)CC3)c2c1,inactive
3,CCOP(=S)(OCC)Oc1cc(C)nc(C(C)C)n1,inactive
4,CC(C)(C)NCC(O)c1cc(Cl)c(N)c(Cl)c1 (centres undefined),inactive
5,CC(=O)Nc1cc([As](=O)(O)O)ccc1O,inactive
6,CC1=C2C[C@@H]3[C@@H](CC=C4C[C@@H](O)CC[C@@]43C)[C@@H]2CC[C@]12O[C@H]1C[C@H](C)CN[C@H]1[C@H]2C,inactive
7,Cc1ccc2c(c1)C1CN(C)CCC1N2 (centres undefined),inactive
8,CC1OC(C)OC(C)O1 (centres undefined),inactive
9,O=[N+]([O-])c1cc([As](=O)(O)O)ccc1O,inactive
10,NP(N)(=O)NC(=O)c1ccc(F)cc1,inactive
11,CC(C)NCC(O)c1ccccc1Cl (centres undefined),inactive
12,CCCC1CCCCN1 (centres undefined),inactive
13,C#CCN(C)[C@H](C)Cc1ccccc1,inactive
14,Clc1ccc(CCC(Cn2ccnc2)Sc2c(Cl)cccc2Cl)cc1 (centres undefined),23.5 µM (active)
15,CC(C)(N)Cc1ccc(Cl)cc1,inactive
16,OCCOc1ccccc1,inactive
17,CCC(C(N)=O)N1CCCC1=O (centres undefined),inactive
18,Clc1cccc(N2CCNCC2)c1,inactive
19,CC(C)(C)CC(C)(C)c1ccc(O)cc1,27.3 µM (active)
20,NCCc1cc(O)c(O)cc1O,inactive
